Assay [1] deals with Glutathione peroxidase 1 (Homo sapiens) (UniProt P07203). Description: Primary qHTS Assay for Inhibitors of Recombinant Selenoprotein Glutathione Peroxidase 1 (GPX1) (AID 1845191). Note: potency is the fitted concentration of half-maximal effect. The conditions noted are these: recombinant GPX1, GR-coupled NADPH fluorescence, 15 min; series mostly up to 48.8 µM. An outline of the steps: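 NADPH consumption tracked by fluorescence at 340/450 nm between t=0 and t=15 min, room temperature. Final mix: 10 nM GPX1, 100 nM glutathione reductase, 1 mM GSH, 0.5 mM NADPH, 0.5 mM cumene hydroperoxide, 0.01% BSA; 30 min compound–enzyme preincubation.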
On the technique in general: qHTS replaces the single test concentration by a dilution series.

The target of assay [2] is Phospholipid hydroperoxide glutathione peroxidase GPX4 (Homo sapiens) (UniProt P36969). Description: Primary qHTS Assay for Inhibitors of Recombinant Selenoprotein Glutathione Peroxidase 4 (GPX4) (AID 1845192). The conditions noted are these: recombinant GPX4, GR-coupled NADPH fluorescence, 15 min; series mostly up to 50 µM. An outline of the steps: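 NADPH consumption followed by fluorescence at 340/450 nm, t=0 and after 15 min at room temperature. Reaction started with cumene hydroperoxide (0.5 mM final) after 30 min compound–GPX4 preincubation; final 200 nM GPX4, 100 nM GR, 1 mM GSH, 0.5 mM NADPH.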

“And” between values parts separate entries of the source, which are not always exact repeats. Identical values can stand only once. Results filed as inconclusive are left out. A call without a number means that no potency is given here. The source made the active and inactive calls. Calls come from the whole dose curve; as a rule, active = well fitted inhibition curve with a large enough effect; inconclusive = small, poorly fitted or top-dose-only effect; inactive = flat fitted curve, though single readings scatter. Residues, ends and D or L forms follow the SMILES beside them. *: point of attachment. Cbz = O=C(OCc1ccccc1)*
Note: nearly all actives have a fitted effect of over 65% in size.

Glutathione peroxidase 1 (Homo sapiens), sequence (P07203 whole entry, looked up): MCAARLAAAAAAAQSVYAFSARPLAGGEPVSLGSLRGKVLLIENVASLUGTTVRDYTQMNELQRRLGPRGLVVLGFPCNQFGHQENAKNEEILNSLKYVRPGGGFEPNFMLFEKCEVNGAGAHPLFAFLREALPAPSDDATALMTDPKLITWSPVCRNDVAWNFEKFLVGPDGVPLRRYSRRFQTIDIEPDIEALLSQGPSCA
Phospholipid hydroperoxide glutathione peroxidase GPX4 (Homo sapiens), sequence (P36969 whole entry, looked up): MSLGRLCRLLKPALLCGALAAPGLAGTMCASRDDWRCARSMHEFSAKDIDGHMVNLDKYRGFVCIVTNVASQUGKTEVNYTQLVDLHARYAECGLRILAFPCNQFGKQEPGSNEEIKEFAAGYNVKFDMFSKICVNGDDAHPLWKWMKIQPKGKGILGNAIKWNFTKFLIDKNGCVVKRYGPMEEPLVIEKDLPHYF

Consider `CC(C)[C@H](NC(=O)OCc1ccccc1)C(=O)N[C@H](C=O)Cc1ccccc1` (Cbz-Val-Phe-aldehyde), for which the Potency result in assay [1] and in assay [2] was “inactive” in each case. `CC(N)(C(=O)O)c1ccc(C(=O)O)cc1` (stereo not drawn): the Potency entry in assay [1] and in assay [2] was “inactive” throughout.

`N[C@H]1CONC1=O`: the Potency entry in assay [1] and in assay [2] was “inactive” in each case. As for `C[C@@]1(C2CCCC2)Cc2cc(OCC(=O)O)c(Cl)c(Cl)c2C1=O`, the Potency result in assay [1] and in assay [2] was “inactive” each time. With `COC1(C2=NCCN2)COc2ccccc2O1` (stereo not drawn), the Potency entry in assay [1] and in assay [2] was “inactive” in each case. Take `C=CCn1c(=O)c2c(nc(-c3ccc(S(=O)(=O)O)cc3)n2C)n(C)c1=O`: the Potency entry in assay [1] and in assay [2] was “inactive” each time. Take `CC(C)C[C@H](NC(=O)[C@H](O)[C@H](N)Cc1ccccc1)C(=O)O`: the Potency entry in assay [1] and in assay [2] was “inactive” each time. As to `NC1(C(=O)O)CCCCC1`, the Potency entry in assay [1] and in assay [2] was “inactive” each time.

With `Nc1nc2[nH]c(=O)cnc2c(=O)[nH]1`, the Potency result in assay [1] and in assay [2] was “inactive” in each case. As to `NCC(O)C1CCCCCCC1` (stereo not drawn), the Potency result in assay [1] and in assay [2] was “inactive” each time.

For `NCCCNCCCCNCCCN`, the Potency result in assay [1] and in assay [2] was “inactive” throughout. With `O=C(O)Cc1ccc(O)c(O)c1`, the Potency entry in assay [1] is “inactive”. `CNCCc1cnc(CCC(c2ccccc2)c2ccccc2)[nH]1`: the Potency entry in assay [1] and in assay [2] was “inactive” throughout. Take `CC(=O)NNC(=O)N1Cc2ccccc2Oc2ccc(Cl)cc21`: the Potency entry in assay [1] and in assay [2] was “inactive” each time.

In the case of `Nc1ncnc2c1nc(Sc1ccc(Cl)cc1)n2[C@H]1OC2COP(=O)(O)O[C@@H]2C1O` (stereo partly drawn), the Potency result in assay [1] and in assay [2] was “inactive” throughout. Take `N=C(N)c1ccccc1`: the Potency result in assay [1] and in assay [2] was “inactive” in each case. Take `NOCC(=O)O`: the Potency entry in assay [1] and in assay [2] was “inactive” in each case. For `CCc1ccc2c(-c3cccc(Cl)c3)nc(=O)n(CC)c2n1`, the Potency entry in assay [1] and in assay [2] was “inactive” throughout. `COc1ccccc1N1CCN(CCCNc2c(C)c(=O)n(C)c(=O)n2C)CC1`: the Potency result in assay [1] and in assay [2] was “inactive” each time. Take `Nc1ncnc2c1nc(Br)n2C1OC2COP(=O)(O)O[C@@H]2C1O` (stereo partly drawn): the Potency result in assay [1] and in assay [2] was “inactive” in each case. With `Cn1cc(C(F)(F)F)nc1-c1ccc(OCC(O)CNCCOc2ccc(O)c(C(N)=O)c2)cc1` (stereo not drawn), the Potency entry in assay [1] and in assay [2] was “inactive” each time. Take `COc1ccc2c(c1)CCC1C2CC[C@@]2(C)C1CC[C@@H]2NCCCCCCN1C(=O)C=CC1=O` (stereo partly drawn): the Potency result in assay [1] and in assay [2] was “inactive” each time.

In the case of `CCCCOc1cc(CC2CNC(=O)N2)ccc1OC` (stereo not drawn), the Potency entry in assay [1] and in assay [2] was “inactive” in each case. With `CSc1nc(N)c2ncn([C@@H]3O[C@H](COP(=O)(O)OP(=O)(O)O)C(O)[C@H]3O)c2n1` (stereo partly drawn), the Potency result in assay [1] and in assay [2] was “inactive” each time. As to `COc1ccc(C(=O)NCc2cccnc2)cc1C(=O)NCc1cccnc1`, the Potency entry in assay [1] and in assay [2] was “inactive” in each case.

In the case of `C=CC[C@H](N)C(=O)O`, the Potency result in assay [1] and in assay [2] was “inactive” each time. Take `C#CC(N)CCC(=O)O` (stereo not drawn): the Potency entry in assay [1] and in assay [2] was “inactive” each time. In the case of `Cc1nc(N=Nc2cc(S(=O)(=O)O)c3cc([N+](=O)[O-])cc(S(=O)(=O)O)c3c2)c(COP(=O)(O)O)c(C=O)c1O`, the Potency result in assay [1] and in assay [2] was “inactive” each time. As for `O=c1cc(-c2ccccc2F)[nH]c2cc3c(cc12)OCO3`, the Potency result in assay [1] and in assay [2] was “inactive” each time. For `CC(=O)NCCc1c[nH]c2ccc(O)cc12`, the Potency entry in assay [1] and in assay [2] was “inactive” throughout. For the compound `O=c1[nH]ccc2c(O)cccc12`, the Potency result in assay [1] and in assay [2] was “inactive” each time.

Take `CCCCC[C@H](CC(=O)NO)C(=O)N[C@H](C(=O)N1CCC[C@H]1CO)C(C)C`: the Potency entry in assay [1] and in assay [2] was “inactive” each time.

As to `NC(=O)c1cc[n+](CC2=C(C(=O)O)N3C(=O)[C@@H](NC(=O)[C@@H](c4ccccc4)S(=O)(=O)[O-])[C@H]3SC2)cc1`, in assay [1], the Potency is 4.53 µM (active) and 28.2 µM (active). In assay [2], the Potency result is “inactive”.

Turning to `CC1CCN=C(N)S1` (stereo not drawn), the Potency entry in assay [1] and in assay [2] was “inactive” each time. As for `O=C(N[C@@H](Cc1ccccc1)C(=O)CCl)OCc1ccccc1`, the Potency entry in assay [1] and in assay [2] was “inactive” throughout.

On to `c1ccc(C(NCCNC(c2ccccc2)c2ccccc2)c2ccccc2)cc1`, for which the Potency entry in assay [1] and in assay [2] was “inactive” throughout. As for `O=c1ccn([C@@H]2O[C@H](COP(=O)(O)OP(=O)(O)O)[C@@H](O)[C@H]2O)c(=O)[nH]1`, the Potency entry in assay [1] and in assay [2] was “inactive” in each case.

For `Fc1ccc(CN(C2=NCCN2)c2c(Cl)cccc2Cl)cc1`, the Potency entry in assay [1] and in assay [2] was “inactive” each time. `CC1=C(/C=C/C(C)=C/C=C/C(C)=C\C(=O)O)C(C)(C)CCC1`: the Potency result in assay [1] and in assay [2] was “inactive” each time. Regarding `CC(/C=C/c1cccc(Oc2ccc(F)cc2)c1)N(O)C(N)=O` (stereo not drawn), the Potency entry in assay [1] and in assay [2] was “inactive” in each case. `CC(N)=NCCCC[C@@H](N)C(=O)O`: the Potency result in assay [1] and in assay [2] was “inactive” throughout. `CC(C)[C@@H]1CC[C@@H](C)C[C@@H]1P(=O)(c1ccccc1)c1ccccc1`: the Potency result in assay [1] and in assay [2] was “inactive” throughout. In the case of `C=CCN1CCc2c(cc(O)c(O)c2Br)[C@@H](c2ccccc2)C1`, the Potency result in assay [1] and in assay [2] was “inactive” throughout. In the case of `OC1(c2ccc(Cl)cc2)CCN(Cc2c[nH]c3ccccc23)CC1`, the Potency result in assay [1] and in assay [2] was “inactive” each time. On to `COc1ccc(-c2ccc(N)[n+](CCCC(=O)O)n2)cc1`, for which the Potency result in assay [1] and in assay [2] was “inactive” in each case. `NC(Cc1cccc(-c2ccccc2CP(=O)(O)O)c1)C(=O)O` (stereo not drawn): the Potency result in assay [1] and in assay [2] was “inactive” in each case.

On to `COc1cc(CNC(=O)CCCCCCC(C)C)ccc1O`, for which the Potency entry in assay [1] and in assay [2] was “inactive” each time. On to `O=C1OC(=O)C2C3CCC(O3)C12` (stereo not drawn), for which the Potency entry in assay [1] and in assay [2] was “inactive” each time. As to `CCN(c1nc(N)c(C(=O)N=C(N)N)nc1Cl)C(C)C`, the Potency entry in assay [1] and in assay [2] was “inactive” throughout. Regarding `O=C1NC(=O)c2cc(Nc3ccccc3)c(Nc3ccccc3)cc21`, the Potency entry in assay [1] and in assay [2] was “inactive” each time. In the case of `C=C1C[C@@]23CC[C@H]4[C@@](C)(CCC[C@@]4(C)C(=O)O)[C@@H]2CC[C@]1(O)C3`, the Potency result in assay [1] and in assay [2] was “inactive” in each case. With `CCCCCC[C@@H]([C@@H](C)O)n1cnc2c(N)ncnc21`, the Potency result in assay [1] and in assay [2] was “inactive” throughout.

The record behind these values is PubChem BioAssay (NCATS).
